Common to all, as to test: NCI-60 one-dose screen, 48 h (100 = growth as untreated, 0 = no growth, -100 = all killed)
Common to all, as to details: 10 µM unless noted

Assay [1] deals with T-47D breast.
The subject of assay [2] is BT-549 breast.
Assay [3] relates to MDA-MB-435 melanoma.
Assay [4] concerns SW-620 colon.
Assay [5] deals with MCF7 breast.
Assay [6] has as its system HCT-116 colon.
The subject of assay [7] is HCC-2998 colon.
Assay [8] concerns KM12 colon.

Compounds without any hit were thinned out: in the full panel of roughly 83,000, 20% have a hit.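 For each line, cells grew in 96-well plates with the test compound present at a single concentration for 48 hours.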 Values without a mark were called inactive. Activity calls are given as the source filed them. Rule for the calls: active = growth percent below 10; inactive = the rest.

This is an account of results in PubChem BioAssay (NCI).

With `O=C(Nc1cc(Cl)ccc1O)c1cccc(Nc2ccnc(C(F)(F)F)c2)c1`, the growth in assay [1] is 10.8%; in assay [2], 34.9%; in assay [3], 31.2%; in assay [4], 62.9%; in assay [5] it was 26%; in assay [6], 26.1%. Moreover, the growth in assay [7] was 25.5%; in assay [8] it was 36.5%.
For the compound `CCN1C(=O)N(CC)C2C1NN=c1s/c(=C3\C(=O)N(CCC(C)C)c4ccccc43)c(=O)n12` (stereo not drawn), the growth in assay [1] is 80.2%; in assay [2], 11.6%; in assay [3] it was -31.3% (active); in assay [4] it was 31.7%; in assay [5] it was 14.9%; in assay [6], 10.6%. The growth in assay [7] was 11.6%; in assay [8], 17.6%.
Take `CN(C)CCCC1(c2ccc(F)cc2)OCc2cc(-c3ccc4cc[nH]c4c3)ccc21` (stereo not drawn): the growth is 75.8% in assay [1]; 87.7% in assay [2]; 14.7% in assay [3]; 17.2% in assay [4]; -4.23% (active) in assay [5]; -12.2% (active) in assay [6]. In addition, the figures for the growth in assay [7] and in assay [8] were -61.6% (active) and 0.464% (active), respectively.
Turning to `CO[C@H]1CC(=O)n2c3ccccc3c3c4c(c5c6ccccc6n1c5c32)C(=O)NC4=O`, the growth in assay [1] was 11.1%; in assay [2] it was 68.6%; in assay [3], 48.5%; in assay [4], 32.8%; in assay [5], 20.1%; in assay [6] it was 55.6%. Besides, the growth in assay [7] was 93.7%; in assay [8], 29.9%.
Turning to `C=CCOC(=O)C1=C(C)N(CC)C(=O)NC1c1c(Cl)n(C)c2ccccc12` (stereo not drawn), the growth is 91% in assay [1]; 102% in assay [2]; 98.1% in assay [3]; 101% in assay [4]; 98.7% in assay [5]; 90% in assay [6]. Besides, the growth is 91.2% in assay [7] and 85.7% in assay [8].
In the case of `COC1=C(C)C(=O)N2[C@@H]1[C@H](c1ccccc1)OC21C=CC(=O)C=C1`, the growth in assay [1] was 17.6%; in assay [2], -34.1% (active); in assay [3], -48.8% (active); in assay [4] it was -36% (active); in assay [5] it was 7.61% (active); in assay [6], -51% (active). Moreover, the growth in assay [7] was 35.7%; in assay [8], 52.8%.
Regarding `CC1(C)CC(=O)c2c(nn(-c3ccc(Br)cc3)c2-c2cn(-c3ccccc3)nc2-c2cccnc2)C1`, the growth in assay [1] is 70.8%; in assay [2] it was 86.9%; in assay [3], 105%; in assay [4] it was 91.4%; in assay [5], 75.2%; in assay [6], 85%. Further, the values for the growth in assay [7] and in assay [8] were 106% and 97.1%, respectively.
Regarding `C=C(CNCCO)[C@@H]1CC[C@]2(CO)CC[C@]3(C)[C@H](CC[C@@H]4[C@@]5(C)CCC(N)C(C)(C)[C@@H]5CC[C@]43C)[C@@H]12` (stereo partly drawn), the growth in assay [1] was -47.7% (active); in assay [2], 65%; in assay [3], -44% (active); in assay [4] it was 7.71% (active); in assay [5], -29.9% (active); in assay [6], 7.75% (active). In addition, the growth was -37.2% (active) in assay [7] and 25.2% in assay [8].
In the case of `O=C(/C=C/c1ccccc1)c1ccc(Nc2nc(Nc3ccc(F)cc3)nc(Nc3ccc(Cl)cc3)n2)cc1`, the growth in assay [1] is 62.1%; in assay [2] it was 101%; in assay [3], 95.7%; in assay [4], 90.4%; in assay [5], 30.2%; in assay [6], 49.6%. In addition, the growth in assay [7] is 70.8%; in assay [8], 91.6%.
Take `CN(C)CCN1C(=O)c2cccc3c(/C=C/CN4C(=O)c5cccc6cccc(c56)C4=O)ccc(c23)C1=O`: the growth in assay [1] was 97.6%; in assay [2], 97%; in assay [3] it was 89.3%; in assay [4], 11.9%; in assay [5], -71.6% (active); in assay [6], 9.57% (active). In addition, the growth in assay [7] is 36.4%; in assay [8], -79.4% (active).
As for `COc1ccc(/C=C/C(=O)c2cc3c(N)c(C(=O)Nc4cccc(Cl)c4C)sc3nc2C)cc1`, the growth was 38.9% in assay [1]; -19% (active) in assay [2]; -28.2% (active) in assay [3]; 13.2% in assay [4]; 7.78% (active) in assay [5]; 5.3% (active) in assay [6]. Also, the growth is 1.15% (active) in assay [7] and 7.8% (active) in assay [8].
Take `COC(=O)c1nc(-c2ccccc2)oc1S(=O)(=O)NCC(c1ccc(Cl)cc1)N1CCOCC1` (stereo not drawn): the growth was 53.5% in assay [1]; 56% in assay [2]; 64.8% in assay [3]; 18.7% in assay [4]; 31.7% in assay [5]; 62.2% in assay [6]. Moreover, the growth in assay [7] is 121%; in assay [8] it was 89%.
`CCCCCCCCCCCCCCCCCCOc1ccccc1CC(=O)NCC[N+]1(C)CCCCC1`: the growth in assay [1] was 75.3%; in assay [2], 74.9%; in assay [3] it was 60.5%; in assay [4], 63.8%; in assay [5] it was 53.3%; in assay [6], 57.4%. For the same compound, the growth in assay [7] is 32.2%; in assay [8], 28.8%.
In the case of `O=C(Nc1cnc(Nc2ccc(N3CCOCC3)nc2)nc1Oc1ccc(C(F)(F)F)cc1)c1ccncc1`, the growth in assay [1] was 72.9%; in assay [2], 75.8%; in assay [3] it was 91.3%; in assay [4] it was 97.5%; in assay [5], 77.3%; in assay [6], 61.9%. For the same compound, the growth was 110% in assay [7] and 91% in assay [8].
In the case of `CCOC(=O)C(=CNc1cnc(Nc2ccc(N3CCOCC3)cc2)nc1Oc1ccc(OC)cc1)C(=O)OCC`, the growth in assay [1] was 84.7%; in assay [2] it was 77.3%; in assay [3], 61.7%; in assay [4] it was 46.8%; in assay [5], 61.3%; in assay [6], 11.4%. Moreover, the growth in assay [7] was 91.7%; in assay [8], 76.8%.
Regarding `O=C(NC(Cc1nnc2n(Cc3ccccc3)c(=O)c3c4c(sc3n12)CCCC4)c1ccccc1)c1ccccc1` (stereo not drawn), the growth was 102% in assay [1]; 100% in assay [2]; 105% in assay [3]; 101% in assay [4]; 97.9% in assay [5]; 81.4% in assay [6]. Further, the growth in assay [7] and in assay [8] was 108% throughout.
With `C=C1C(=O)O[C@H]2[C@H]1CC/C(COC(=O)/C=C\C(=O)NCc1ccc(Cn3c(=O)sn(CCCCC)c3=O)cc1)=C\CC[C@@]1(C)O[C@@H]21`, the growth was 71.7% in assay [1]; 85.8% in assay [2]; 60.6% in assay [3]; 19.2% in assay [4]; 36.6% in assay [5]; 40.3% in assay [6]. Besides, the growth was 100% in assay [7] and 98.8% in assay [8].
Consider `CS(=O)(=O)c1nnc(-c2ccccc2)s1`, for which the growth in assay [1] is 44.4%; in assay [2] it was 105%; in assay [3] it was 96.5%; in assay [4], 84.8%; in assay [5], 77.8%; in assay [6], 45.1%. In addition, the values for the growth in assay [7] and in assay [8] were 103% and 92.7%, respectively.
`COc1ccc(/C=C/C(=O)c2ccc(NC(=O)CSc3nc4c([nH]3)c(=O)n(C)c(=O)n4C)cc2)cc1OC`: the growth was 76.9% in assay [1]; 59% in assay [2]; 88.5% in assay [3]; 96.2% in assay [4]; 40.7% in assay [5]; 59.3% in assay [6]. The growth in assay [7] is 75.9%; in assay [8] it was 72.3%.
As for `CCOC(=O)c1c(C)nc2c(c1N)CC(=O)N2Cc1ccc(OC)cc1`, the growth in assay [1] was 32.2%; in assay [2], 18.5%; in assay [3], 88.3%; in assay [4], 77.6%; in assay [5] it was 37.5%; in assay [6], 12.6%. Besides, the growth in assay [7] is 51.1%; in assay [8] it was 58%.
`COc1ccc(Nc2ncccc2/C=C/C(=O)c2cc(OC)c(OC)c(OC)c2)cc1`: the growth in assay [1] is -4.22% (active); in assay [2], -35% (active); in assay [3], -35.8% (active); in assay [4], -68.3% (active); in assay [5] it was -61.3% (active); in assay [6], -50.2% (active). Also, the growth in assay [7] is -75.9% (active); in assay [8] it was -87.5% (active).
Regarding `C=C1C(=O)O[C@H]2[C@H]1CC/C(Cn1cc(CCC)nn1)=C\CC[C@@]1(C)O[C@@H]21`, the growth in assay [1] was -40.1% (active); in assay [2], 40.4%; in assay [3], 36.2%; in assay [4], -0.143% (active); in assay [5], 11.1%; in assay [6], -55.7% (active). Moreover, the growth in assay [7] was 73.6%; in assay [8], 81.1%.
As to `CN(Cc1cnc2nc(N)nc(N)c2n1)c1ccc(C(=O)NC(CCC(=O)O)C(=O)O)cc1Br` (stereo not drawn), the growth in assay [1] is 44.3%; in assay [2], 61.9%; in assay [3], 39.5%; in assay [4], 28.6%; in assay [5], 19%; in assay [6], 19.8%. Further, the growth in assay [7] is 57.1%; in assay [8], 28.4%.
For the compound `C=C1C(=O)O[C@H]2[C@H]1CC/C(COC(=O)/C=C/C(=O)OC/C1=C/CC[C@@]3(C)O[C@H]3[C@H]3OC(=O)C(=C)[C@@H]3CC1)=C\CC[C@@]1(C)O[C@@H]21`, the growth in assay [1] was 32.9%; in assay [2], 93.9%; in assay [3] it was 80.4%; in assay [4] it was 6.25% (active); in assay [5], 22.2%; in assay [6], 2.7% (active). Besides, the results for the growth in assay [7] and in assay [8] were 106% and 90%, respectively.
In the case of `c1ccc2c(c1)CCCc1nnc3nc4ccccc4n3c1-2`, the growth is 31.7% in assay [1]; 62.9% in assay [2]; 61.9% in assay [3]; 53.7% in assay [4]; 45.6% in assay [5]; 17% in assay [6]. The growth in assay [7] is 42.4%; in assay [8], 55.8%.
As to `COc1ccc(C(=S)N2CCN(c3ccc(Cl)cc3)CC2)cc1`, the growth in assay [1] was 88.1%; in assay [2], 95.4%; in assay [3], 120%; in assay [4], 106%; in assay [5], 94%; in assay [6] it was 96%. Also, the growth in assay [7] was 105%; in assay [8], 101%.
With `CCN1C2CCC1/C(=C\c1ccc(F)cc1)C(=O)/C2=C/c1ccc(F)cc1`, the growth in assay [1] was 45.8%; in assay [2] it was 24.9%; in assay [3] it was 25%; in assay [4], 30.4%; in assay [5] it was 18.6%; in assay [6], 7.21% (active). Further, the growth in assay [7] is 65.8%; in assay [8], 17.5%.
With `S=c1[nH]c(=S)c2c(-c3ccccc3)c(-c3ccccc3)oc2[nH]1`, the growth in assay [1] is 91.4%; in assay [2], 119%; in assay [3], 97.3%; in assay [4] it was 101%; in assay [5], 94.3%; in assay [6], 97.9%. Also, the results for the growth in assay [7] and in assay [8] were 101% and 102%, respectively.
Turning to `CCN1C(=O)N(CC)C2C1NN=c1s/c(=C\c3cnc(C)n3C)c(=O)n12` (stereo not drawn), the growth in assay [1] is 24.9%; in assay [2], 50.1%; in assay [3], -69.1% (active); in assay [4], 9.38% (active); in assay [5], 14.5%; in assay [6], 23.2%. In addition, the growth in assay [7] is 45.6%; in assay [8] it was 16.1%.
For `Cc1ccc(-c2nc(N3CCNCC3)c3oc(-c4ccc(C)cc4)nc3n2)cc1`, the growth in assay [1] is 37.3%; in assay [2], 83.4%; in assay [3], -77.1% (active); in assay [4], -69.3% (active); in assay [5], -73.1% (active); in assay [6], -39.4% (active). In addition, the growth in assay [7] was 65.5%; in assay [8], -81.9% (active).
As for `Cc1nc2c(=O)nc3s/c(=C\c4ccco4)c(=O)n3c2nc1C`, the growth in assay [1] was 94.3%; in assay [2], 110%; in assay [3], 94.1%; in assay [4], 111%; in assay [5], 96.4%; in assay [6], 101%. Besides, the growth in assay [7] is 97.2%; in assay [8], 105%.
